Consider nine compounds from PubChem BioAssay (NCATS).

Assay [1] can be described thus: qHTS of pediatric cancer cell lines to identify multiple opportunities for drug repurposing: Primary screen for NB-EBc1 cells (AID 1347095). Further: potency means the concentration at half of the fitted maximal effect. The method in brief:
(§1)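 Plated cells (500-1,000 per well, growth media) were allowed to settle for 5 hours, treated with compound dilutions for 48 hours, then lysed with CellTiter-Glo for 15 min at room temperature before luminescence reading.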

Assay [2] in a line: qHTS of pediatric cancer cell lines to identify multiple opportunities for drug repurposing: Primary screen for U-2 OS cells (AID 1347096). Further: nearly all actives have a fitted effect of over 50% in size. The method in brief: (§2)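 Viability after 48 h compound treatment at 37C, 500-1,000 cells/well, read as ATP luminescence with CellTiter-Glo. Primary screens used 11-point (MIPE, 0.78 nM-46 µM) or 8-point (NPC, 0.59 nM-46 µM) final concentrations; follow-up screens used 11-point dilutions.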
(In general: Quantitative high-throughput screening tests each substance at several concentrations.)

A short description of assay [3]: qHTS of pediatric cancer cell lines to identify multiple opportunities for drug repurposing: Primary screen for Saos-2 cells (AID 1347097). Further: nearly all actives have a fitted effect of over 40% in size. Further: potency means the concentration at half of the fitted maximal effect. The method in brief:
as §1

The nature of assay [4]: qHTS of pediatric cancer cell lines to identify multiple opportunities for drug repurposing: Primary screen for BT-12 cells (AID 1347101). Further: nearly all actives have a fitted effect of over 25% in size. Further: potency means the concentration at half of the fitted maximal effect. The method in brief:
(§3)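 Cells (500-1,000/well) rested 5 h, then received compounds for 48 h; metabolically active cells were measured by CellTiter-Glo luminescence. Final concentrations spanned up to 46 µM (MIPE, 11-point) or 0.59 nM-46 µM (NPC, 8-point) in primary screens, 11-point in follow-ups.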

The nature of assay [5]: qHTS of pediatric cancer cell lines to identify multiple opportunities for drug repurposing: Primary screen for control Hh wild type fibroblast cells (AID 1347106).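 Further: series mostly up to about 46 µM; a drop in luminescence marks cytotoxicity and a rise apparent proliferation; nearly all actives have a fitted effect of over 55% in size.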 A digest of the protocol:
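Cells (500-1,000/well) in growth media were settled 5 h at 37 degrees C, then given compounds for 48 h. Viability was read as CellTiter-Glo luminescence. Primary runs used MIPE at 11 points (0.78 nM-46 µM) and NPC at 8 points (0.59 nM-46 µM); follow-ups used 11 points.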

The nature of assay [6]: qHTS of pediatric cancer cell lines to identify multiple opportunities for drug repurposing: Primary screen for Rh30 cells (AID 1347107). Further: nearly all actives have a fitted effect of over 75% in size. Further: potency means the concentration at half of the fitted maximal effect. A digest of the protocol:
as §2

Assay [7] is described as follows: qHTS of pediatric cancer cell lines to identify multiple opportunities for drug repurposing: Confirmatory screen for NB1643 cells (AID 1347109). Further: nearly all actives have a fitted effect of over 45% in size. The method in brief:
as §2

A short description of assay [8]: qHTS of pediatric cancer cell lines to identify multiple opportunities for drug repurposing: Confirmatory screen for SK-N-MC cells (AID 1347111).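 Further: cells exposed to compound for 48 h before the readout; nearly all actives have a fitted effect of over 70% in size.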 Further: potency means the concentration at half of the fitted maximal effect. A digest of the protocol:
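SK-N-MC cells at 500-1,000 cells/well in growth media were pre-incubated 5 h, then exposed to compounds at 11-point dilutions for 48 h at 37 degrees C, 5% CO2. Viability was read as CellTiter-Glo luminescence.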

Assay [9] in a line: qHTS of pediatric cancer cell lines to identify multiple opportunities for drug repurposing: Confirmatory screen for LAN-5 cells (AID 1347113). Further: nearly all actives have a fitted effect of over 65% in size. The method in brief: as §2
A short description of assay [10]: qHTS of pediatric cancer cell lines to identify multiple opportunities for drug repurposing: Confirmatory screen for SJ-GBM2 cells (AID 1347116). Further: nearly all actives have a fitted effect of over 60% in size. A digest of the protocol: (§4)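 Viability measured as metabolically active cells via CellTiter-Glo luminescence following 48 hours of compound exposure, 11-point dilutions in confirmatory testing. 500-1,000 cells/well plated 5 hours before dosing; controls were DMSO and 2.3 µM bortezomib.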

Assay [11] can be described thus: qHTS of pediatric cancer cell lines to identify multiple opportunities for drug repurposing: Primary screen for SK-N-SH cells (AID 1347098). Further: nearly all actives have a fitted effect of over 65% in size. Further: potency means the concentration at half of the fitted maximal effect. A digest of the protocol:
as §3

Assay [12] is described as follows: qHTS of pediatric cancer cell lines to identify multiple opportunities for drug repurposing: Primary screen for NB1643 cells (AID 1347099). Further: nearly all actives have a fitted effect of over 50% in size. Further: potency means the concentration at half of the fitted maximal effect. The method in brief:
as §1

Assay [13] in a line: qHTS of pediatric cancer cell lines to identify multiple opportunities for drug repurposing: Primary screen for LAN-5 cells (AID 1347100). Further: potency means the concentration at half of the fitted maximal effect. A digest of the protocol: as §2
The nature of assay [14]: qHTS of pediatric cancer cell lines to identify multiple opportunities for drug repurposing: Primary screen for Rh18 cells (AID 1347102). Further: nearly all actives have a fitted effect of over 65% in size. Further: potency means the concentration at half of the fitted maximal effect. A digest of the protocol:
as §2

Assay [15] in a line: qHTS of pediatric cancer cell lines to identify multiple opportunities for drug repurposing: Primary screen for OHS-50 cells (AID 1347103). Further: nearly all actives have a fitted effect of over 40% in size. Further: potency means the concentration at half of the fitted maximal effect. A digest of the protocol:
as §3

The nature of assay [16]: qHTS of pediatric cancer cell lines to identify multiple opportunities for drug repurposing: Primary screen for RD cells (AID 1347104). Further: nearly all actives have a fitted effect of over 55% in size. Further: potency means the concentration at half of the fitted maximal effect. The method in brief: as §1
Assay [17] is described as follows: qHTS of pediatric cancer cell lines to identify multiple opportunities for drug repurposing: Primary screen for MG 63 (6-TG R) cells (AID 1347105). Further: nearly all actives have a fitted effect of over 50% in size. Further: potency means the concentration at half of the fitted maximal effect. The method in brief: as §1
Assay [18] is described as follows: qHTS of pediatric cancer cell lines to identify multiple opportunities for drug repurposing: Primary screen for Rh41 cells (AID 1347108). Further: nearly all actives have a fitted effect of over 70% in size. Further: potency means the concentration at half of the fitted maximal effect. A digest of the protocol:
as §1

The nature of assay [19]: qHTS of pediatric cancer cell lines to identify multiple opportunities for drug repurposing: Confirmatory screen for A673 cells (AID 1347110). Further: nearly all actives have a fitted effect of over 65% in size. Further: potency means the concentration at half of the fitted maximal effect. A digest of the protocol:
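A673 cells at 500-1,000 cells/well were dosed 5 h after plating, in dilution series up to 46 uM final; primary runs used 8 or 11 points and confirmatory runs used 11 points. Viability was read by CellTiter-Glo luminescence after 48 h, against DMSO and 2.3 uM bortezomib controls.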

Assay [20] can be described thus: qHTS of pediatric cancer cell lines to identify multiple opportunities for drug repurposing: Confirmatory screen for DAOY cells (AID 1347114). Further: nearly all actives have a fitted effect of over 65% in size. A digest of the protocol:
as §4

Molecules are shown by their SMILES. Where “and” joins values, the source holds several entries; their conditions need not be identical. Equal entries are not always repeated. Records with an inconclusive call do not appear. Calls of active or inactive are those of the source. The call rests on the fitted dose curve; in most records, active means well fitted curve in the direction sought with a large enough effect; inconclusive means small, poorly fitted or top-dose-only effect, or another doubt; inactive means no such curve, though single readings can be large; an effect the other way counts as inactive or inconclusive.

For `COc1cc2c(Nc3ccc(Br)cc3F)ncnc2cc1OCC1CCN(C)CC1`, the Potency entry in assay [1], in assay [2], in [3], in assay [4], in assay [5] and in assay [6] was “inactive” throughout. Moreover, the Potency entry in [7], in [8], in assay [9] and in [10] was “inactive” each time.
Take `CS(=O)(=O)c1ccc([C@@H](O)[C@@H](CO)NC(=O)C(Cl)Cl)cc1`: the Potency result in [1], in assay [2], in assay [3], in assay [11], in assay [12] and in assay [13] was “inactive” in each case. The Potency entry in assay [4], in assay [14], in assay [15], in assay [16], in assay [17] and in [5] was “inactive” in each case. Moreover, the Potency result in assay [18], in [19], in assay [9], in assay [20] and in assay [10] was “inactive” throughout.
`NC1(c2ccc(-c3nc4ccn5c(=O)[nH]nc5c4cc3-c3ccccc3)cc2)CCC1`: the Potency was 2.35 µM (active) and 11.9 µM (active) in assay [1]; 10.5 µM (active) in [3]; 19.2 µM (active) and 17.2 µM (active) in assay [11]; 3.72 µM (active) in assay [13]; 21.7 µM (active) and 24.6 µM (active) in assay [4]; 16.8 µM (active) in assay [14]. The Potency was 344 nM (active) and 692 nM (active) in assay [15]; 16.6 µM (active) and 13.3 µM (active) in [16]; 7.43 µM (active) and 13.3 µM (active) in [17]; 18.7 µM (active) in [6]; 11.8 µM (active) in assay [18]. The Potency entry in assay [2] and in assay [5] was “inactive” throughout.
Consider `CC(C)OC(=O)OCOP(=O)(CO[C@H](C)Cn1cnc2c(N)ncnc21)OCOC(=O)OC(C)C`, for which the Potency result in [1], in assay [2], in assay [3], in [12], in [13] and in [14] was “inactive” each time. The Potency result in assay [16], in [17], in assay [5], in [6] and in assay [18] was “inactive” each time.
In the case of `CCCN[C@H]1CCc2nc(N)sc2C1`, the Potency entry in [1], in assay [2], in [3], in assay [11], in assay [12] and in [13] was “inactive” throughout. Moreover, the Potency result in assay [4], in [14], in [15], in assay [16], in assay [17] and in assay [5] was “inactive” in each case. Moreover, the Potency entry in assay [18] was “inactive”.
`O=c1cc(O)c(Cl)c[nH]1`: the Potency result in [1], in assay [2], in assay [3], in assay [11], in assay [13] and in [4] was “inactive” in each case. Moreover, the Potency entry in assay [14], in [15], in assay [17], in assay [5] and in assay [6] was “inactive” throughout.
Take `Nc1nc(N)nc(-c2cc(Cl)ccc2Cl)n1`: the Potency entry in [1], in assay [2], in assay [3], in assay [11], in assay [12] and in assay [13] was “inactive” each time. The Potency result in assay [4], in assay [14], in assay [15], in [16], in [17] and in assay [5] was “inactive” throughout. Besides, the Potency entry in assay [18] and in [20] was “inactive” each time. In addition, the Potency in assay [19] was 26.9 µM (active); in assay [8], 1.17 µM (active).
In the case of `CNC1CCCN(c2c(F)cc3c(=O)c(C(=O)O)cn(C4CC4)c3c2OC)C1` (centres undefined), the Potency result in assay [1], in assay [2], in assay [3], in assay [13], in [4] and in assay [14] was “inactive” each time. Moreover, the Potency result in assay [15], in assay [16], in assay [17], in assay [5] and in assay [6] was “inactive” in each case.
On to `CC1=CC(=O)c2ccccc2C1=O`, for which the Potency in assay [1] was 7.43 µM (active); in assay [3] it was 18.7 µM (active); in assay [11], 21.7 µM (active); in [12], 16.6 µM (active); in [13], 16.8 µM (active) and 23.5 µM (active); in assay [16] it was 18.7 µM (active). Further, the Potency result in assay [2], in assay [4], in [14], in [17], in [5] and in [6] was “inactive” each time.
